According to PubChem BioAssay (EPA / NIEHS):
Values joined by “and” are separate entries in the source; they are usually repeats but may differ in a detail not shown here. Identical values can stand only once. The source holds several records for some structures; these can differ, active in one and inactive in another. Active and inactive are the calls of the source. How the source made its calls: active means hit-call score of the fitted dose curve at least 0.9, where 1 is the maximum; inactive means score below 0.9.

What was measured:
[1] = ATG_CRE_CIS: Attagene CIS-FACTORIAL HepG2 Assay for human cAMP Responsive Element (CRE) binding protein 3 (AID 2282926); settings: HepG2 CRE cis-reporter, Attagene multiplexed mRNA; actives raise or lower the signal
Procedure, shortened: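 Multiplexed transcription-unit reporters transfected into HepG2; 24 h dosing; RT-PCR/capillary electrophoresis fluorescence read-out; bidirectional fit vs DMSO.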

[2] = target: CCAAT/enhancer-binding protein beta (Homo sapiens) (UniProt P17676); test: ATG_C_EBP_CIS: Attagene CIS-FACTORIAL HepG2 Assay for human CCAAT/Enhancer Binding Protein (C/EBP) beta (AID 2282927); settings: HepG2 Attagene cis-factorial transcription factor reporter; actives raise or lower the signal
Procedure, shortened: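 Endogenous C/EBPb-driven reporter transcripts measured in transfected human HepG2 cells at 24 h via RT-PCR and capillary electrophoresis of labelled fragments. Activity fitted in both directions relative to DMSO baseline.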

[3] = ATG_CMV_CIS: Attagene CIS-FACTORIAL HepG2 Assay for human CMV (Internal Marker) (AID 2282928); settings: HepG2 CMV promoter reporter, transcription factor profiling; actives raise or lower the signal;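 further: endpoint acts as a background internal control marker rather than a target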
Procedure, shortened: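 Cell system: HepG2, transiently transfected multiple reporter units under cis promoters. Exposure: 24 h. Detection: RT-PCR, FAM labeling, HpaI digestion, capillary electrophoresis. Analysis: bidirectional, DMSO baseline.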

[4] = ATG_DR4_LXR_CIS: Attagene CIS-FACTORIAL HepG2 Assay for human Liver X Receptor (LXR), DR4 submotif (AID 2282929); settings: HepG2 Attagene DR4 cis-reporter, mRNA transcription; actives raise or lower the signal
Procedure, shortened: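 Measures endogenous transcription factor activity via a DR4-driven reporter transcript in human HepG2 cells. Compounds incubated 24 h; mRNA quantified by RT-PCR and capillary electrophoresis, analysed as gain or loss of signal versus DMSO.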

[5] = target: Aryl hydrocarbon receptor (Homo sapiens) (UniProt P35869); test: ATG_Ahr_CIS: Attagene CIS-FACTORIAL HepG2 Assay for human Aryl Hydrocarbon Receptor (Ahr) (AID 2282930); settings: HepG2 AhR cis-factorial reporter transcription; actives raise or lower the signal
Procedure, shortened: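 Reporter mRNA levels, quantified by RT-PCR and fluorescent capillary electrophoresis, reflect endogenous AhR transcriptional activity in HepG2 cells carrying transfected cis-promoter reporter constructs. Readout at 24 h post-dose; gain or loss fitted against DMSO baseline.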

[6] = ATG_AP_1_CIS: Attagene CIS-FACTORIAL HepG2 Assay for human Activator Protein 1 (AP-1) (AID 2282931); settings: HepG2 Attagene cis-factorial AP-1 reporter mRNA; actives raise or lower the signal
Procedure, shortened: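 Bidirectional concentration-response fitting against DMSO controls. Underlying signal: reporter mRNA from cis-promoter constructs in transiently transfected HepG2, measured after 24 h by RT-PCR and capillary electrophoresis.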

[7] = ATG_AP_2_CIS: Attagene CIS-FACTORIAL HepG2 Assay for human Activator Protein 2 (AP-2) (AID 2282932); settings: HepG2 AP-2 cis-reporter, Attagene transcription factor profiling; actives raise or lower the signal
Procedure, shortened: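 HepG2, transient MRTU transfection, cis-regulated reporters; 24 h compound exposure; RNA isolated, RT-PCR, 6-FAM labelling, HpaI digest, CE fluorescence. DMSO = negative control/baseline, bidirectional fit.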

[8] = target: Retinoic acid receptor alpha (Homo sapiens) (UniProt P10276); test: ATG_DR5_RAR_CIS: Attagene CIS-FACTORIAL HepG2 Assay for human Retinoic Acid Receptor Alpha (RARE), DR5 submotif (AID 2282934); settings: HepG2 Attagene cis-factorial RARE DR5 reporter, mRNA; actives raise or lower the signal;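 on AC50: reporter responds to endogenous RAR alpha beta and gamma in HepG2 not RARA alone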
Procedure, shortened: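 Reporter transcripts from a DR5-regulated unit, measured via RT-PCR plus capillary electrophoresis, reflect endogenous RAR activity in transiently transfected human HepG2 liver cells. Exposure lasted 24 h; gain or loss of signal scored against DMSO.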

[9] = target: Transcription factor E2F1 (Homo sapiens) (UniProt Q01094); test: ATG_E2F_CIS: Attagene CIS-FACTORIAL HepG2 Assay for human E2F Transcription Factor 1 (AID 2282935); settings: HepG2 Attagene cis-reporter, E2F reporter RNA transcripts; actives raise or lower the signal
Procedure, shortened: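 Cis-element reporter mRNA induction in transiently transfected HepG2, 24 h exposure. Activity fitted in both directions relative to DMSO negative control.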

[10] = ATG_BRE_CIS: Attagene CIS-FACTORIAL HepG2 Assay for human Bone Morphogenetic Protein (BMP) Response Element (BRE) (AID 2282933); settings: HepG2 BMP response element reporter, Attagene transcription factor profiling; actives raise or lower the signal
Procedure, shortened: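 Endogenous transcription factor activity at a BMP response element was monitored in transfected HepG2 cells 24 h after dosing. Fluorescent RT-PCR products were resolved by capillary electrophoresis, and activity was fitted in both directions versus DMSO.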

Measured: AC50

CCAAT/enhancer-binding protein beta (Homo sapiens), sequence (P17676 whole entry, looked up, the tested form may be a part): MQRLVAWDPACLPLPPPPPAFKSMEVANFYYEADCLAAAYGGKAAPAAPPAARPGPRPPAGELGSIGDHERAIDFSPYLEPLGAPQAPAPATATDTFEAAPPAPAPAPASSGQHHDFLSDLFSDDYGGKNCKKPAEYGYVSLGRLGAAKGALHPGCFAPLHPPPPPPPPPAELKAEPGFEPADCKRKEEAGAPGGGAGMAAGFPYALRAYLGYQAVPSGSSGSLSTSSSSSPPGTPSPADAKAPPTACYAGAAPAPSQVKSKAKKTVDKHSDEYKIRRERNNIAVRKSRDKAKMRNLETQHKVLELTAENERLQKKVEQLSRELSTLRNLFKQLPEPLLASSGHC
Transcription factor E2F1 (Homo sapiens), sequence (Q01094 whole entry, looked up): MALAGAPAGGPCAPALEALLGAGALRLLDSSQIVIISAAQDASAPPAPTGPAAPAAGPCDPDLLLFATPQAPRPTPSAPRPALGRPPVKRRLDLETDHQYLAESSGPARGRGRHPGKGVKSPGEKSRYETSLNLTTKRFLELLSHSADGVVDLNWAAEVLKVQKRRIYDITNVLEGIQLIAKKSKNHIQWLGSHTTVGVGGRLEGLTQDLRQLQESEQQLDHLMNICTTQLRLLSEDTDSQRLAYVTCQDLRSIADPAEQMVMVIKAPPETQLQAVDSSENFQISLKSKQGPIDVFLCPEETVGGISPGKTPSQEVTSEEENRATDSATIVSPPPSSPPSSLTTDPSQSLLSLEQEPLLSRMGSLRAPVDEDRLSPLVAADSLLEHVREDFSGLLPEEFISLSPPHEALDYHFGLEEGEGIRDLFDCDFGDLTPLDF
Aryl hydrocarbon receptor (Homo sapiens), sequence (P35869 whole entry, looked up): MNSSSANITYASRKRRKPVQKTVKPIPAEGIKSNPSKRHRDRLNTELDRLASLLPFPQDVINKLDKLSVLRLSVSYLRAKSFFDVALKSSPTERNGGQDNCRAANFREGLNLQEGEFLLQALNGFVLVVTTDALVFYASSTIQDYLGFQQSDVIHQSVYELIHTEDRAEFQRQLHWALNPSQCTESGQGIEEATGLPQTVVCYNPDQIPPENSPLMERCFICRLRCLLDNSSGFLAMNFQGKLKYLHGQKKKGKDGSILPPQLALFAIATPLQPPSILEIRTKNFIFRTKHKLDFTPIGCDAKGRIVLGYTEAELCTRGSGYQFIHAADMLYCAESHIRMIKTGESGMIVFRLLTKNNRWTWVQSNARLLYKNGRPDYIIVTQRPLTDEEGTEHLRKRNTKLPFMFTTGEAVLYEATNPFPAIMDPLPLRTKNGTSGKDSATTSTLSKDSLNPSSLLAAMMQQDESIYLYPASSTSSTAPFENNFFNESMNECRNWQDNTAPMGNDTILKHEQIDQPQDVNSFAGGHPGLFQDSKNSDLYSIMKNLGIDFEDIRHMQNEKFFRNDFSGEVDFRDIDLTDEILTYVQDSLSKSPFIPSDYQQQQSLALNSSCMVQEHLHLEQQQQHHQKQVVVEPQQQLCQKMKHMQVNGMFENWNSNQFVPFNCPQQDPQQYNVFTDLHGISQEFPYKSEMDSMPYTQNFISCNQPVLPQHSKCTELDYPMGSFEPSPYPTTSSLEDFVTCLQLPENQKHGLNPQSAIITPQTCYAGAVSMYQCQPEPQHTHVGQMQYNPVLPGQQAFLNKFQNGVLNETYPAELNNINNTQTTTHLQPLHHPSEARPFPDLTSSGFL
Retinoic acid receptor alpha (Homo sapiens), sequence (P10276 whole entry, looked up): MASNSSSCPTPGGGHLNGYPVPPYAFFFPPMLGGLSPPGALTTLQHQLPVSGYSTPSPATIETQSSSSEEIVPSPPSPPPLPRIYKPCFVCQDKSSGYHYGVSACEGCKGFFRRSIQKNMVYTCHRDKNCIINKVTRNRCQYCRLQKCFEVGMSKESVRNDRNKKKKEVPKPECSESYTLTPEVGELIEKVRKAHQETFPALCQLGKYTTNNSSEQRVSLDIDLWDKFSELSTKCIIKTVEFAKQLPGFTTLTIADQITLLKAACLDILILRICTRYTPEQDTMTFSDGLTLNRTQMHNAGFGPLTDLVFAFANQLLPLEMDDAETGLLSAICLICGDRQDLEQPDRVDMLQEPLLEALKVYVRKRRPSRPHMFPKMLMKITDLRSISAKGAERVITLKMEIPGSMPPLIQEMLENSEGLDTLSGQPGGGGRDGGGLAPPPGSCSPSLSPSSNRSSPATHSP

CCCCC(CC)COC(=O)c1ccc(C(=O)OCC(CC)CCCC)c(C(=O)OCC(CC)CCCC)c1 (centres undefined)
not listed: [10]
inactive: all other assays above

CCCSC(=O)N(CCC)CCC
not listed: [8] | [9]
inactive: all other assays above

c1ccc(N=Nc2ccccc2)cc1
active: [4] 100 µM | [5] 125 µM
not listed: [10]
inactive: all other assays above

CC(O)CCO (centres undefined)
not listed: [9]
inactive: all other assays above

Cc1ccc([N+](=O)[O-])cc1
not listed: [8] | [9]
inactive: all other assays above

Cc1cccc(N)c1N
inactive: [2] | [4] | [7] | [10]
active: [1] 158 µM | [3] 30.3 µM | [5] 1.09 µM | [6] 30.5 µM | [8] 106 µM

C[C@]12C=CC3=C4CCC(=O)C=C4CC[C@H]3[C@@H]1CC[C@@H]2O
inactive: [1] | [3] | [4] | [5] | [6] | [7] | [10]
active: [1] 68.8 µM | [3] 28.3 µM | [4] 19.8 µM | [5] 19.8 µM and 35.7 µM | [7] 19.8 µM and 26.5 µM and 7.78 µM

Clc1ccc(C(c2ccc(Cl)cc2)C(Cl)Cl)cc1
active: [1] 54.5 µM | [2] 54.8 µM | [3] 52.9 µM | [4] 17.1 µM | [6] 50.9 µM | [7] 54.5 µM
inactive: [5]

CCC[CH2][Sn]([Cl])([CH2]CCC)[CH2]CCC
active: [2] 0.097 µM | [3] 0.552 µM | [4] 0.412 µM | [6] 0.522 µM
not listed: [8]
inactive: all other assays above

Nc1ccc(N=Nc2ccccc2)cc1
active: [5] 25.4 µM | [7] 169 µM
not listed: [9] | [10]
inactive: all other assays above

COP(=S)(OC)SCN1C(=O)c2ccccc2C1=O
inactive: [1] | [2] | [4] | [5] | [6] | [7]

Cc1ccc(N)c(N)c1
active: [3] 33.3 µM | [6] 27.5 µM
not listed: [5]
inactive: all other assays above

O=Cc1ccco1
not listed: [9]
inactive: all other assays above

Cc1cc(N=Nc2ccccc2C)ccc1N
active: [5] 2.99 µM | [10] 33.4 µM
not listed: [9]
inactive: all other assays above

Nc1ccc(Oc2ccc(N)cc2)cc1
inactive: all assays above

Clc1ccccc1Cl
not listed: [9] | [10]
inactive: all other assays above

CCCCCCCCOC(=O)c1ccc(C(=O)OCCCCCCCC)c(C(=O)OCCCCCCCC)c1
not listed: [10]
inactive: all other assays above

O=C(Nc1ccccc1)c1ccccc1I
active: [4] 157 µM
inactive: all other assays above

CCCCOC(=O)c1ccccc1C(=O)OCc1ccccc1
not listed: [9]
inactive: all other assays above

CCOc1cccc(C2(N3CCN(c4ccccc4)CC3)CCC(C)CC2)c1 (centres undefined)
not listed: [10]
inactive: all other assays above

N#CC(Br)Br
not listed: [9] | [10]
inactive: all other assays above

CC(C)(C)OOC(=O)c1ccccc1
active: [3] 74.8 µM | [6] 130 µM
not listed: [9]
inactive: all other assays above

Oc1ccc2ccc3cccc4ccc1c2c34
active: [4] 11.1 µM
not listed: [5] | [10]
inactive: all other assays above

Cn1cc(-c2ccccc2)c(=O)c(-c2cccc(C(F)(F)F)c2)c1
inactive: [3] | [6] | [7] | [9]
active: [1] 79.1 µM | [2] 66.9 µM | [4] 73.7 µM | [5] 69.1 µM | [8] 15.3 µM

[Cl-].[Cl-].[Hg+2]
active: [4] 33.4 µM
not listed: [8]
inactive: all other assays above

O=[N+]([O-])c1ccc(Oc2ccc(Cl)cc2Cl)cc1
inactive: [1] | [2] | [6] | [7]
active: [4] 48.1 µM | [5] 68.6 µM | [10] 56.4 µM

CN(C)[C@@H]1C(=O)C(C(N)=O)=C(O)[C@@]2(O)C(=O)C3=C(O)c4c(O)cccc4[C@@](C)(O)[C@H]3C[C@@H]12
inactive: [1] | [2] | [4] | [5] | [6] | [7]

O=C1CCCO1
not listed: [3] | [9] | [10]
inactive: all other assays above

CCCCCCCCn1sccc1=O
active: [1] 14.4 µM | [10] 11.6 µM
not listed: [3] | [8]
inactive: all other assays above

CCOC(=O)[C@]1(c2ccccc2)Oc2ccccc2[C@@H]1N
inactive: [5]
active: [1] 20.3 µM | [3] 33 µM | [4] 52.4 µM | [6] 40 µM | [7] 55.1 µM | [8] 13.6 µM

Nc1cc(Cl)cc(C(=O)O)c1Cl
active: [5] 58 µM
not listed: [2] | [9] | [10]
inactive: all other assays above

CS(=O)(=O)NC(=O)c1cc(Oc2ccc(C(F)(F)F)cc2Cl)ccc1[N+](=O)[O-]
not listed: [3] | [9] | [10]
inactive: all other assays above

CC(C)(C)C(O)(CCc1ccc(Cl)cc1)Cn1cncn1 (centres undefined)
inactive: [1] | [7] | [8]
active: [3] 122 µM | [4] 152 µM | [5] 52.3 µM | [6] 140 µM

Cc1ccc(N)cc1
not listed: [3] | [9]
inactive: all other assays above

ClC1=C(Cl)C2(Cl)C3C(Cl)C=CC3C1(Cl)C2(Cl)Cl (centres undefined)
active: [4] 40.1 µM | [6] 154 µM
not listed: [3]
inactive: all other assays above

Nc1ccc(Cl)cc1N
active: [3] 6.32 µM | [5] 0.431 µM | [6] 9.15 µM
not listed: [2] | [9]
inactive: all other assays above

C[N+](C)(C)CC1CO1 (centres undefined)
not listed: [3] | [9]
inactive: all other assays above

[As]#[In]
active: [5] 65 µM
not listed: [3] | [9]
inactive: all other assays above

CC(C)(OOC(C)(C)c1ccccc1)c1ccccc1
inactive: [5] | [7] | [8] | [9]
active: [1] 57.4 µM | [2] 59.3 µM | [4] 63.9 µM | [6] 57.5 µM
